Data on 20 compounds can be found in PubChem BioAssay (NCI).

Structures are written as SMILES. The panel holds about 79,000 compounds, 15% with a hit somewhere; the sample as a whole holds those more often. Values without a mark were called inactive. Active and inactive are the calls of the source. No stated cut-off is given here; in the data, active means growth inhibition above about 70%; inactive means the rest.

Assay [1] can be described thus: NCI Yeast Anticancer Drug Screen. Data for the rad50 strain (AID 155).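 Further: 0% = growth of vehicle-only cultures of the same strain.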 To be noted: S. cerevisiae rad50 strain growth inhibition; at 50.0 µM; stronger effect = higher value. The procedure, abridged:
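Compounds were tested on a yeast strain with an engineered DNA damage repair alteration; the reported value is growth inhibition normalised to vehicle treatment.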

A short description of assay [2]: NCI Yeast Anticancer Drug Screen. Data for the mec2-1 strain (AID 157). The following applies: S. cerevisiae mec2-1 strain, at 50.0 µM, stronger effect = higher value. The procedure, abridged:
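Mutant yeast (mec2-1) grown with compound; growth inhibition relative to vehicle control reported.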

Assay [3] is described as follows: NCI Yeast Anticancer Drug Screen. Data for the sgs1 mgt1 strain (AID 161).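 Further: 0% = growth of cultures given vehicle only.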 The following applies: S. cerevisiae sgs1 mgt1 strain, at 50.0 µM, stronger effect = higher value. In a few lines:
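This yeast growth screen uses a strain with defined DNA-repair lesions; compound-treated growth is compared with vehicle-treated growth.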

Assay [4] is described as follows: NCI Yeast Anticancer Drug Screen. Data for the cln2 rad14 strain (AID 165).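 Further: 0% = growth equal to vehicle treated cultures.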 To be noted: S. cerevisiae cln2 rad14 strain, at 50.0 µM, stronger effect = higher value. The procedure, abridged:
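Readout is yeast growth inhibition versus vehicle-treated controls, using a strain with cln2 and rad14 alterations exposed to compound.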

Assay [5] is described as follows: NCI Yeast Anticancer Drug Screen. Data for the bub3 strain (AID 167). To be noted: S. cerevisiae bub3 mutant strain, at 50.0 µM, stronger effect = higher value. The procedure, abridged:
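Growth of a checkpoint-deficient yeast mutant is measured after compound exposure. Values represent inhibition relative to vehicle.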

Assay [6] in a line: NCI Yeast Anticancer Drug Screen. Data for the mlh1 rad18 strain (AID 175). To be noted: S. cerevisiae mlh1 rad18 strain growth inhibition; at 50.0 µM; stronger effect = higher value. The procedure, abridged:
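Genetically defined yeast (DNA repair-deficient) exposed to compounds; growth inhibition determined relative to vehicle.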

On to `CC(=O)Nc1ccc(C(=O)N2C(=N)C(C#N)=C(O)/C2=C\c2ccc(Cl)c(Cl)c2)cc1`, for which the growth inhibition in assay [1] is -7.3%; in assay [2] it was -5.7%; in assay [3], -18.4%; in assay [4] it was 1.3%; in assay [5], -20.8%; in assay [6] it was 2.15%.

On to `CC(=O)OCC1OC(OC(C)=O)C(NC(=O)c2ccc(Br)cc2)C(OC(C)=O)C1OC(C)=O` (stereo not given), for which the growth inhibition was 42.1% in assay [1]; 19.4% in assay [2]; 39.5% in assay [3]; 19.6% in assay [4]; -1.1% in assay [5]; 31.8% in assay [6].

On to `Nc1nc(I)nc2c1ncn2C1OC(COS(N)(=O)=O)C(O)C1O` (stereo not given), for which the growth inhibition is 67% in assay [1]; 67.5% in assay [2]; 40.9% in assay [3]; 63.6% in assay [4]; 43.9% in assay [5]; 78.3% (active) in assay [6].

Take `N#COc1ccc(-c2ccccc2)cc1`: the growth inhibition in assay [1] was -38.5%; in assay [2], -8.35%; in assay [3], -12.2%; in assay [4], -15.2%; in assay [5], -9.25%; in assay [6] it was 0.8%.

For the compound `CCNC(=O)OCCN1C(=O)C2C3CCC(O3)C2C1=O` (stereo not given), the growth inhibition in assay [1] is 5.25%; in assay [2], 11.4%; in assay [3], 22.1%; in assay [4], 3.35%; in assay [5] it was 8.5%; in assay [6], 12.8%.

Take `Cc1nccc2c3ccccc3n(S(=O)(=O)O)c12`: the growth inhibition in assay [1] is -4.7%; in assay [2], 26.1%; in assay [3], 11.4%; in assay [4], 55%; in assay [5] it was -5.95%; in assay [6] it was 9%.

Regarding `CC1=NC(C(=O)O)CC1C` (stereo not given), the growth inhibition in assay [1] was 1.15%; in assay [2] it was 4%; in assay [3], -5.35%; in assay [4], -7.7%; in assay [5] it was 1.45%; in assay [6], -1.3%.

Consider `O=[n+]1ccn([O-])c2cc(Cl)ccc21`, for which the growth inhibition in assay [1] was 13.6%; in assay [2], 13.2%; in assay [3], 10.2%; in assay [4], -16.2%; in assay [5], -5.1%; in assay [6], 9.85%.

Consider `Clc1ccc(OCC(COc2ccc(Cl)cc2)(COc2ccc(Cl)cc2)COc2ccc(Cl)cc2)cc1`, for which the growth inhibition in assay [1] is -0.75%; in assay [2], 2.75%; in assay [3] it was -4.8%; in assay [4], 5.9%; in assay [5] it was -4.45%; in assay [6] it was 0.7%.

Take `CSc1nc(NC2OC(COC(C)=O)C(OC(C)=O)C(OC(C)=O)C2OC(C)=O)c(-c2csc(N)n2)c(=O)n1C` (stereo not given): the growth inhibition in assay [1] was -6.8%; in assay [2] it was -38%; in assay [3] it was -22.4%; in assay [4], 10.2%; in assay [5] it was -8.15%; in assay [6], 13.3%.

Turning to `CCOC(=O)N/N=C(\C)c1ccc(OC)cc1`, the growth inhibition is 17.8% in assay [1]; 21.9% in assay [2]; 20.1% in assay [3]; 11.3% in assay [4]; 34.9% in assay [5]; 19.1% in assay [6].

Turning to `ClC1=Cc2cccc3cccc1c23`, the growth inhibition is 1.55% in assay [1]; 6.15% in assay [2]; 0.2% in assay [3]; 2.5% in assay [4]; 12.4% in assay [5]; 3.8% in assay [6].

Regarding `O=C(c1ccc2c(c1)C(=O)OC2=O)c1ccc2c(c1)C(=O)OC2=O`, the growth inhibition in assay [1] is -22.5%; in assay [2] it was -39.9%; in assay [3], -17.8%; in assay [4], 6.1%; in assay [5], -27.8%; in assay [6] it was -29.7%.

With `CCCCCCCCCCCCCCCCSc1ccc(Br)cc1`, the growth inhibition in assay [1] is 45%; in assay [2] it was 7%; in assay [3] it was 23.9%; in assay [4], 1.8%; in assay [5], 2.2%; in assay [6], 21%.

As for `CCCCC(C)NC=O` (stereo not given), the growth inhibition in assay [1] is 31.4%; in assay [2], 13%; in assay [3], 3.9%; in assay [4] it was 9%; in assay [5], 14.4%; in assay [6] it was 24.6%.

With `O=P(O)(O)CN1CCN(CP(=O)(O)O)CCN(CP(=O)(O)O)CCN(CP(=O)(O)O)CC1`, the growth inhibition is -39.9% in assay [1]; -16.8% in assay [2]; -8.75% in assay [3]; 12.1% in assay [4]; -0.05% in assay [5]; -19.1% in assay [6].

Turning to `CC(C)c1ccc(C(C)(C)O)cc1`, the growth inhibition in assay [1] was 4.75%; in assay [2], 15.7%; in assay [3], -19.8%; in assay [4], -7.8%; in assay [5], -6.8%; in assay [6], -17.6%.

As for `CCOc1c(C)cc(C(C)c2cc3c(cc2OC)OCO3)cc1C` (stereo not given), the growth inhibition in assay [1] is 19.2%; in assay [2], 26%; in assay [3], 23.5%; in assay [4], 17.4%; in assay [5], 51.4%; in assay [6], 25.1%.

On to `COc1cc(C)c(/C=C/C(=O)N2C(=O)OC[C@@H]2c2ccccc2)c(C)c1`, for which the growth inhibition was 4.35% in assay [1]; -8.75% in assay [2]; 21.1% in assay [3]; 26.9% in assay [4]; 19.1% in assay [5]; 18.2% in assay [6].

`CCN(CC)CCCC(C)Nc1nncc2ccccc12` (stereo not given): the growth inhibition in assay [1] is -19.2%; in assay [2], -2.1%; in assay [3], 2.55%; in assay [4], -17.3%; in assay [5], -1.3%; in assay [6] it was -8.95%.
